Measured values published in PubChem BioAssay AID720504 (National Center for Advancing Translational Sciences (NCATS), 2013).
Hit rate of the full screen: of about 360,000 compounds, about 10,000 (2.8%) were called active. Inconclusive results (about 4%) are left out. Calls follow the shape of the dose curve; as a rule, active = well fitted inhibition curve with a large enough effect; inconclusive = small, poorly fitted or top-dose-only effect; inactive = flat fitted curve, though single readings scatter. The full list was thinned out, with actives kept by preference.

biological target: Serine/threonine-protein kinase PLK1 (Homo sapiens) (UniProt P53350); test: qHTS for Inhibitors of PLK1-PDB (polo-like kinase 1 - polo-box domain): Primary Screen; details: Plk1 PBD binding of FITC phosphopeptide, fluorescence polarization; also: nearly all actives have a fitted effect of over 65% in size; as to Max response, negative = inhibition: series mostly up to about 57 µM
Sequence (P53350 whole entry, looked up, the tested form may be a part): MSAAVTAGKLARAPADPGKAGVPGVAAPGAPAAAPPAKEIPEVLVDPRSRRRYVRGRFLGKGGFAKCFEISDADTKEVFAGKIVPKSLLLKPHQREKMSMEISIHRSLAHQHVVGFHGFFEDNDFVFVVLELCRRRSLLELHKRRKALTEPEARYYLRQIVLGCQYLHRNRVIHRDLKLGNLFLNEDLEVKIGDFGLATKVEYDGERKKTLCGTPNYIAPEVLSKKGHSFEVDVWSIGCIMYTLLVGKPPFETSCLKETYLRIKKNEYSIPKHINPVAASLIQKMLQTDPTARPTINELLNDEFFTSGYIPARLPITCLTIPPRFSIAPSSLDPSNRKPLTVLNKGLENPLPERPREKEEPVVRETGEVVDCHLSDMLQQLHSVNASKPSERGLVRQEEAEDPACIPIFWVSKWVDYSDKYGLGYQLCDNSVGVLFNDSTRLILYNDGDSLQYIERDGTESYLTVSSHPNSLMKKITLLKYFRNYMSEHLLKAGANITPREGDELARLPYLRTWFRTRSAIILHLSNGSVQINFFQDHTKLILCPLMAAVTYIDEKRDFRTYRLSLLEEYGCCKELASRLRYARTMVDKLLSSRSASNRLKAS
% is scaled to controls: 0 for no effect and ±100 for the full control effect; potency is read from the fitted curve at half-maximal effect.

Max response, negative = inhibition, inactive:
COc1ccc(NC(=O)C2Cc3c(-c4ccc5c(c4)OCO5)ccnc3O2)cn1 (configuration not stated) -5.75%, CCc1nc2c(OCCc3cccc(OC)c3)cccn2c1N(C)C(=O)c1ccc(C)cc1 -4.74%, COc1cc(CNC2CCCC2)c(Br)cc1OCc1ccccc1 -0.667%, Cc1oc(-c2ccccc2Cl)[n+]([O-])c1C -3.14%, CCc1nnc(SCc2cccc(F)c2)nc1CC 1.21%, COc1ccc(-c2csc(Nc3cccc(C)n3)n2)cc1OC 8.19%, CCCNC(=O)C1(C)CCN(Cc2csc(-c3ccc(Cl)cc3)n2)C1 (configuration not stated) -6.86%, CN(C(=O)c1ccccn1)c1nnc(-c2ccccn2)s1 1.77%, N#CC1=C(N)Oc2n[nH]c(CSc3ccccc3)c2C12C(=O)Nc1ccccc12 (configuration not stated) -12.8%, CC(=O)O[C@H]1c2ccccc2-c2ccccc2[C@@H]1OC(C)=O 1.29%, CCOC(=O)[C@]12CCCC=C1N(CCC1=CCCCC1)C(=O)[C@H](CC(=O)N1CCSCC1)C2 1.28%, CCOC1=C2[C@H]([C@H]3C(=O)N(c4ccccc4)C(=O)[C@H]3C1)[C@@H](c1ccccc1)N(S(=O)(=O)c1ccc(C)cc1)[C@H]2c1ccccc1 1.42%, CC(CNC(=O)Cn1cnc2c(OCc3ccccc3)ncnc21)c1ccccc1 (configuration not stated) -8.63%, CC(C)C1CC2=C(C(=O)OC(C)(C)O2)C(c2ccc(F)cc2)O1 (configuration not stated) 2.13%, CCCC(=O)N1CCC1(C)C(=O)NCc1ccc(C(C)C)cc1 (configuration not stated) -11.6%, Cc1ccc(Cl)c(OCC(=O)N(C)CC(=O)Nc2ccc(N3CCOCC3)cc2)c1 -2.7%, COc1ccc(S(=O)(=O)N2CCOCC2)c(C)c1C -1.42%, Cc1ccc(C)c(NC(=O)C2CCCN2C(=O)OC(C)(C)C)c1 (configuration not stated) -4.64%, O=C(C[C@H]1C[C@@H]2c3cc(NC(=O)C4CCC4)ccc3O[C@@H]2[C@H](CO)O1)NC1CCCCC1 -5.12%, COc1cccc(NC(=O)c2nn(C34CC5CC(CC(C5)C3)C4)cc2[N+](=O)[O-])c1 1.45%, CN(Cc1ccccc1)C(=O)[C@@H]1CCCN1C(=O)[C@@H]1CCCN1C(=O)c1c(F)cccc1F -9.51%, Cc1ccc(Cn2cc(CN3CC(N4CCN(C)CC4)CS3(=O)=O)nn2)cc1 (configuration not stated) -1.82%, Cc1nc2ccc(NC(=O)c3cccc(S(=O)(=O)N4CCOCC4)c3)cc2s1 -2.09%, CCCCCCCCCCOC(=O)Cn1c(COc2ccc(C)cc2)[n+](C)c2ccccc21 -18.7%, COc1cccc(N2CCN(c3ccc4nnc(CCC(=O)N5CCN(C)CC5)n4n3)CC2)c1 -2.01%, Cc1nc(COc2cccc(Cl)c2)sc1C(=O)/C=C/N(C)C 6.79%, COc1ccc(CNC(=O)CCn2cccc2)cc1 1.6%, Cc1ccc(S(=O)(=O)N2CCCCC2)cc1NC(=O)CCNC(=O)c1ccccc1Cl -0.377%, CCN(CC)CCn1cnc2c1c(=O)[nH]c(=O)n2Cc1ccccc1 -4.34%, CCCCn1nnnc1C(c1ccccc1)N1CCN(c2ccccc2OC)CC1 (configuration not stated) -14.9%, CCc1nc2c(OCCOc3ccccc3)cccn2c1N(C)C(=O)c1ccccc1F -11.2%, Cc1cn(C2OC[C@@H](O)[C@@H]2CO)c(=O)[nH]c1=O (some centres not stated) -5.18%, COc1ccc(C2OC(CCc3ccccc3)Cc3[nH]c(=S)[nH]c(=O)c32)cc1 (configuration not stated) -0.658%, OC(c1ccccc1)c1nc(/C=C/c2ccc(C(F)(F)F)cc2)cs1 (configuration not stated) -1.28%, CCc1nc2c(=O)[nH]cnc2o1 -1.77%, CC1(C)OC(=O)C2=C(C[C@@H](C3CC3)O[C@H]2CCc2cccc(Cl)c2)O1 4.74%, COc1ccc(NC(=O)c2cc(=O)[nH]c3ccccc23)cc1S(=O)(=O)N1CCOCC1 -1.4%, O=C(c1ccc(Cl)c(S(=O)(=O)N2CCCCC2)c1)N1CCCCCC1 -9.42%, Cn1c(=O)c2cc(NC(=O)NCCc3cccs3)ccc2n1Cc1cccc(C(F)(F)F)c1 -2.39%, Cc1ccc(Cc2c(-c3ccc(C)cc3)nc3c4ccccc4ccn23)cc1 5.48%, COc1ccc(C(C(=O)NC(C)(C)C)N(Cc2ccc(F)cc2)C(=O)CCC(=O)Nc2cc(C)on2)cc1 (configuration not stated) -11.5%, CC1CN(C(=O)c2cccc(NS(=O)(=O)c3ccc(Br)cc3)c2)CC(C)O1 (configuration not stated) -2.62%, CCOC(=O)C1=C(C)Nc2sc(C(=O)c3ccc(Br)cc3)c(N)c2C1c1ccc(C(=O)OC)cc1 (configuration not stated) 3.24%, COc1ccc(-n2c(-c3ccc(Cl)cc3)n[nH]c2=S)c(OC)c1 -18.3%, COc1ccc(C(=O)N2CCC(C(=O)Nc3cccc(C)c3)CC2)cc1OC -1.21%, COC(=O)c1cccc(NC(=O)c2cccc(N3C(=O)CCC3=O)c2)c1 -2.1%, CCCCNC(=O)C[C@@H]1C[C@@]2(C(=O)OC)CC(C)(C)CC=C2N(Cc2ccco2)C1=O 0.813%, COc1cc(/C=C/C(=O)OCC(=O)NC(=O)NCc2ccccc2)ccc1OCC#N -6.76%, CCCC(=O)N1CCC1(C)C(=O)NCc1ccc(SC)cc1 (configuration not stated) 4.65%, Cc1nccn1-c1ccc(NC(=O)[C@H]2O[C@@H](n3cnc4c(N)ncnc43)[C@H](O)[C@@H]2O)cc1 -3.34%, Nc1nc2c(Br)ccc(Br)c2cc1C(=O)NCCc1ccccc1 -9.21%, COc1cccc(CNC(=O)c2cccnc2Sc2ccc(Cl)cc2)c1 -0.639%, Cc1cccc(C)c1Cn1c(C)c(C(=O)NCc2cccc(Cl)c2)sc1=O -19.8%, Cc1ccc(N2CCN(C(=O)c3cccs3)CC2)c(C)c1 -4.91%, O=C(Nc1ccc(N2CCCC2=O)cc1)c1cncc(Br)c1 6.3%, COc1ccc(C(CNC(=O)c2ccc(OCc3cscn3)cc2)N2CCCC2)cc1 (configuration not stated) 3.78%, COc1ccc(C(=O)C(OP(=O)(OC)OC)c2ccccc2OC)cc1 (configuration not stated) -7.71%, CCOc1cc(C(=S)N2CCOCC2)ccc1OS(=O)(=O)c1ccc(Br)cc1 -16.5%, Cc1cc(C)n2c(Nc3c(C)cccc3C)c(CCc3ccccc3)nc2n1 -7.58%, O=C(Oc1ccc([N+](=O)[O-])cc1)c1ccc2ccccc2n1 -21.6%, Cc1ccc(CN2CC(N3CCC(Cc4ccccc4)CC3)CS2(=O)=O)cc1 (configuration not stated) -6.9%, O=C(CCCN1C(=O)C(c2ccccc2)Oc2cccnc21)Nc1ccccc1Br (configuration not stated) 3.26%, Cc1ccc(C(=O)N2CCCc3ccccc32)c(Cl)c1 3.98%, CSc1ncccc1C(=O)N1CCCC(Nc2ccc(F)c(F)c2)C1 (configuration not stated) -2.74%, Cc1ccc(C(=O)NCC(=O)NC2CC2)cc1 -13.7%, Cc1cc(C)n(-c2ccc(NC(=O)C3CCCCN3C(=O)c3cccs3)cc2)n1 (configuration not stated) -7.4%, CCN1CCCC1CNC(=O)c1ccc2c(c1)NC(=O)/C(=C\c1ccccc1F)S2 (configuration not stated) 0.0941%, C[C@H]1CN([C@@H](C)CO)C(=O)CCCn2nncc2CO[C@@H]1CN(C)S(=O)(=O)c1cccc(C#N)c1 -7.11%, CCn1cc(C(=O)NCC2COc3ccccc3O2)c2cc(OC)c(OC)cc2c1=O (configuration not stated) -0.135%, COc1ccc(C2CC(c3cccc(OC)c3)=NN2c2ccc(S(N)(=O)=O)cc2)cc1 (configuration not stated) -4.37%, O=C(C1Cc2ccccc2CN1C(=O)c1ccco1)N1CCN(c2ccccc2)CC1 (configuration not stated) -14.9%, O=C(c1ccc(F)cc1)N1CCC(n2nnc3ccccc32)CC1 -7.84%

Potency, active:
O=C(Nc1ccccc1Cl)/C(Cl)=C(\Cl)S(=O)c1ccccc1 (configuration not stated) 1.34 µM, Cc1nn(Cc2ccccc2)c(Cl)c1C(=O)OC1CCOC1=O (configuration not stated) 21.2 µM, Cc1ccc(C(=O)NCC(=O)NCc2cc(=O)n(C)c(=O)n2C)cc1 26.7 µM, COc1cc(OC)c(C(=S)N2CCCC2)cc1OC 11.9 µM, O=C(CCc1[nH]c2ccccc2c1Sc1ccccc1)N(CCO)CCO 29.9 µM, COC(=O)c1cccc(-n2[nH]nnc2=S)c1 23.8 µM, O=C(O)c1ccccc1NC(=S)NC(NC(=O)c1ccccc1[N+](=O)[O-])C(Cl)(Cl)Cl (configuration not stated) 26.7 µM, CCOc1ccc(-n2c(SCC(N)=O)nnc2-c2ccco2)cc1 15 µM, O=C(O)c1cccc(S(=O)(=O)Nc2ccc(O)cc2Sc2nc3ccccc3s2)c1 13.4 µM, CC(C)Oc1ccc(CC(=O)NNC(=S)Nc2ccc(Br)cc2)cc1 13.4 µM, CCc1ccc(-n2c(=S)sc3c(=O)n(-c4ccccc4OC)c(=S)[nH]c32)cc1 11.9 µM, Brc1ccc(C2=CC(c3ccco3)n3ncnc3N2)cc1 (configuration not stated) 23.8 µM, Cc1cccc(CS(=O)(=O)c2ncc(Cl)c(C(=O)Nc3ccc(F)cc3)n2)c1 16.8 µM, CC1=NN(c2ccc(Cl)c(C(=O)O)c2)C(=O)/C1=C/c1ccc(-c2ccccc2[N+](=O)[O-])o1 0.844 µM, COC(=O)c1c(NC(C)=O)sc(C(=O)Nc2ccccc2OC)c1C 21.2 µM, CCN(CC)CCCC(C)n1c2nc(=O)[nH]c(=O)c-2nc2cc(Cl)ccc21 (configuration not stated) 0.752 µM, O=C(O)c1ccc2c(=O)n3c(nc2c1)/C(=C/c1ccc(OC(F)F)cc1OC(F)F)CC3 10.6 µM, CCc1cc(=O)oc2c(C)c(OCC(=O)NCCN3CCOCC3)ccc12 21.2 µM, CS(=O)(=O)c1ccc(Cl)c(NC(=O)Nc2ccccc2)c1 23.8 µM, CC1CCN(C(=S)c2ccc(-c3ccc(Cl)cc3Cl)o2)CC1 21.2 µM
